Experiments:
Assay in all cases: log2 ratio of Biotin-Ahx-Ub-VS probe labelling (fragment/DMSO); higher = less target engagement (more negative = stronger competition), active = hit call of the paper (q ≤ 0.05, log2 ratio ≤ -1)
Conditions in all cases: compound concentration: 200 uM; treatment time: 3 h
USP42 = biological target: T1, USP42 (UniProt Q9H9J4)
T1 sequence (whole entry): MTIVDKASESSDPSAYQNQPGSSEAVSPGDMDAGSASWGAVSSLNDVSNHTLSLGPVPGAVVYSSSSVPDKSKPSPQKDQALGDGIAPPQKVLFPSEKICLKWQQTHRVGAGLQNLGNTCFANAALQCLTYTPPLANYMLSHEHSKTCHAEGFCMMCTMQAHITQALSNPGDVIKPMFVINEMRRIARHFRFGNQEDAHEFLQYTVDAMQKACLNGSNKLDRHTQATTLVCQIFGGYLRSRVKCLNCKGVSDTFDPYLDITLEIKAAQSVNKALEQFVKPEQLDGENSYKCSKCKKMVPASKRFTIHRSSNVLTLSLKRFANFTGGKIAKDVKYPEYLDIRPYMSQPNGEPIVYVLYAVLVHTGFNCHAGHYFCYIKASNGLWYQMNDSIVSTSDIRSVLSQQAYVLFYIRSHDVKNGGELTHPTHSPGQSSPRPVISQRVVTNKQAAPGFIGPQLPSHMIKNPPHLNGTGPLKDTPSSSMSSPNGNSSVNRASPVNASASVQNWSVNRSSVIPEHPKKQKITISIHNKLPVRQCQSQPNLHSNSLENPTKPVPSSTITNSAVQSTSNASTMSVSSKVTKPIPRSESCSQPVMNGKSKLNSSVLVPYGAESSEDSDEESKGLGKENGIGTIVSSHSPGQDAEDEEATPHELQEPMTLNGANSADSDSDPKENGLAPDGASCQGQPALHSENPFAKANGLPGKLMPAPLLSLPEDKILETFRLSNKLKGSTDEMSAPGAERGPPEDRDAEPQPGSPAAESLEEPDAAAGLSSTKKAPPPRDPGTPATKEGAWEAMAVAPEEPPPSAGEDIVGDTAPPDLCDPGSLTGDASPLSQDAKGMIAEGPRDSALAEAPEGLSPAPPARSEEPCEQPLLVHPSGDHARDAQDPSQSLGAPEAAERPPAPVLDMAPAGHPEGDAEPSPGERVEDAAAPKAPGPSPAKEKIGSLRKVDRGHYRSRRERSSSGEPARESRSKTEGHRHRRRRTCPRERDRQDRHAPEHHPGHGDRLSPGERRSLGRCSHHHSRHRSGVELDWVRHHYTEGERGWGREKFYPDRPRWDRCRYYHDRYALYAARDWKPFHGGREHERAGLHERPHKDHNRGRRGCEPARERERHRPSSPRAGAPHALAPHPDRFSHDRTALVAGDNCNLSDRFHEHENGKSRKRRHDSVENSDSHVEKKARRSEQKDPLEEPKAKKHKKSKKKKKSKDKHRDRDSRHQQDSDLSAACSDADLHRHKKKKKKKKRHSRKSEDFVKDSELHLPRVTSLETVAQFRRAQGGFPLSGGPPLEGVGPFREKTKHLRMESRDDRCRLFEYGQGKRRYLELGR
Procedure, shortened: (§1)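 Triplicate samples of HEK293T lysate, 495 µg each, received fragment at 200 µM or vehicle for 3 h, followed by Biotin-Ahx-Ub-VS (0.5 µM final) for 1 h. After NeutrAvidin enrichment of labelled DUBs and LysC/trypsin digestion, peptides were run by diaPASEF LC-MS/MS. The values are average log2 fragment/vehicle ratios from global-median-normalised Spectronaut label-free quantities, tested by unpaired t-test on proteins having ≥2 unique peptides.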

USP46 = USP46 (UniProt P62068)
USP46, sequence (P62068 whole entry): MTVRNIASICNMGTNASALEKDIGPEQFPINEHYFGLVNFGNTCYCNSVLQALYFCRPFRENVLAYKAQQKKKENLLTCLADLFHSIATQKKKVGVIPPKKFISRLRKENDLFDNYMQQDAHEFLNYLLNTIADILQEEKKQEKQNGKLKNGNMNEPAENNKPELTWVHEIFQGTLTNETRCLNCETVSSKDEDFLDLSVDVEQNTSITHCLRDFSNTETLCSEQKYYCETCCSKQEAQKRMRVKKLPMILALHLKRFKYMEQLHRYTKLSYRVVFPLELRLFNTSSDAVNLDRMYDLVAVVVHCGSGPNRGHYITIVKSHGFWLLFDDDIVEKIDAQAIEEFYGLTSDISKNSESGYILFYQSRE
Procedure, shortened: as §1

USP47 = biological target: T2, USP47 (UniProt Q96K76)
T2 sequence (whole entry): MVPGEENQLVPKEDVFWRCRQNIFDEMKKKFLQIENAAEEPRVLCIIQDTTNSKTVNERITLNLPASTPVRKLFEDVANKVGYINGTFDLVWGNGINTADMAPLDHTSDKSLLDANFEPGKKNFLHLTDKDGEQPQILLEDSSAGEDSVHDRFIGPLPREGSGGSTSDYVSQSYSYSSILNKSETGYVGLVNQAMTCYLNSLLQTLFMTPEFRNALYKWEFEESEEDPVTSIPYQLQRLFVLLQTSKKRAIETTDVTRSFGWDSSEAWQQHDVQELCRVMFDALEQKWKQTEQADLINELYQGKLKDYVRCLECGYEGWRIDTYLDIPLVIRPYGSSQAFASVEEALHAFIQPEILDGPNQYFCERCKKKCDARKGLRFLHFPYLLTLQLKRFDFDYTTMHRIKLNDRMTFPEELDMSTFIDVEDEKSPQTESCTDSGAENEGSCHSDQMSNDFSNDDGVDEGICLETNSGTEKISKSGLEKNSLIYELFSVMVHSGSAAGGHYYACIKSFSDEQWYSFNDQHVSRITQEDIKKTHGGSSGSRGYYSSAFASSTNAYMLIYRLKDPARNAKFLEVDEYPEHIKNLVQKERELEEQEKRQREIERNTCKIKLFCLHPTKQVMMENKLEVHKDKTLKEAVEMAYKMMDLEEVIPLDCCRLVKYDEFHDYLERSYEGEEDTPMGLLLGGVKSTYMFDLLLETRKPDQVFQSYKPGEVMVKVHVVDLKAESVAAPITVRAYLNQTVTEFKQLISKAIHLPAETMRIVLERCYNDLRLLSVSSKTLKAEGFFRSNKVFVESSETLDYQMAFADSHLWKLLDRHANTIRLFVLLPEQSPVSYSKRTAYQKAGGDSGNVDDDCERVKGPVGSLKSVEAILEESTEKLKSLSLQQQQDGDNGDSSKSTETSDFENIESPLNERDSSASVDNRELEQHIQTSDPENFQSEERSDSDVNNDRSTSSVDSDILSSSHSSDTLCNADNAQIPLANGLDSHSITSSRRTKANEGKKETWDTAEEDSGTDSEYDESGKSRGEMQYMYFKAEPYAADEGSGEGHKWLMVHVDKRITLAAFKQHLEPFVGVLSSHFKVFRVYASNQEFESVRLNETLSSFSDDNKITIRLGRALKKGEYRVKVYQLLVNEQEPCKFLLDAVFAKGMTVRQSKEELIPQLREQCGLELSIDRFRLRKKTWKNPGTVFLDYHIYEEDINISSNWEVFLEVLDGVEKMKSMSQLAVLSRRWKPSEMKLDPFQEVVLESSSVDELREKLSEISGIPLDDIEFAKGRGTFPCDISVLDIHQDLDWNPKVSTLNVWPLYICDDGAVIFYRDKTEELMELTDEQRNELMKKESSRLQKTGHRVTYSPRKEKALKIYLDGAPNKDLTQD
Procedure, shortened: as §1

USP48 = biological target: T3, USP48 (UniProt Q86UV5)
T3 sequence (whole entry): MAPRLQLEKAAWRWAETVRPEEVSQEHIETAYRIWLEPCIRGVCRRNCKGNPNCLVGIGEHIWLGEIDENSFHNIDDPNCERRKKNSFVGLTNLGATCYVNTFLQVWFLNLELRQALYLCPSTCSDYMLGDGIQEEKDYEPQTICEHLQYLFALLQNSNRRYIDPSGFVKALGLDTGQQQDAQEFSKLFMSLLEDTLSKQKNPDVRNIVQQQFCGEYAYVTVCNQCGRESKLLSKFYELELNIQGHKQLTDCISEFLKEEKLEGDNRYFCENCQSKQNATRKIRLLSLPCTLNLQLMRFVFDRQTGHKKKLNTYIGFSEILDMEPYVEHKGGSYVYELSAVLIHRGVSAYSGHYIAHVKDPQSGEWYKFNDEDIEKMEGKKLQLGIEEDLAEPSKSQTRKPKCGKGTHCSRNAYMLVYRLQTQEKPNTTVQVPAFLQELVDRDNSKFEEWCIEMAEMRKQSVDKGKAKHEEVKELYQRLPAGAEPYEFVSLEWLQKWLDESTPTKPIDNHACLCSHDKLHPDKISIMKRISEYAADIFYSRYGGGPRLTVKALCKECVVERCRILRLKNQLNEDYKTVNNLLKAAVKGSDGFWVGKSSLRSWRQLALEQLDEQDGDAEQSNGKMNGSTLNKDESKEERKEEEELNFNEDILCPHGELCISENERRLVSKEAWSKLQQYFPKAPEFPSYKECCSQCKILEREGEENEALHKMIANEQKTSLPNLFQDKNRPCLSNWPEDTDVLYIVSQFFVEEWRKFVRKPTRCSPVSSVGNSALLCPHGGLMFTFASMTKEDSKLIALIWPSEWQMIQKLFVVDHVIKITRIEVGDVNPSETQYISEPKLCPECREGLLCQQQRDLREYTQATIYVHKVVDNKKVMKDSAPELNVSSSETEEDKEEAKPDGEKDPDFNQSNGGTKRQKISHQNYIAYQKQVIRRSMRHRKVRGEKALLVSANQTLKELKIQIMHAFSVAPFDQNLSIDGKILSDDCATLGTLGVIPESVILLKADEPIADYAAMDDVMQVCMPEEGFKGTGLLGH
Procedure, shortened: as §1

USP5 = biological target: T4, USP5 (UniProt P45974)
T4 sequence (whole entry): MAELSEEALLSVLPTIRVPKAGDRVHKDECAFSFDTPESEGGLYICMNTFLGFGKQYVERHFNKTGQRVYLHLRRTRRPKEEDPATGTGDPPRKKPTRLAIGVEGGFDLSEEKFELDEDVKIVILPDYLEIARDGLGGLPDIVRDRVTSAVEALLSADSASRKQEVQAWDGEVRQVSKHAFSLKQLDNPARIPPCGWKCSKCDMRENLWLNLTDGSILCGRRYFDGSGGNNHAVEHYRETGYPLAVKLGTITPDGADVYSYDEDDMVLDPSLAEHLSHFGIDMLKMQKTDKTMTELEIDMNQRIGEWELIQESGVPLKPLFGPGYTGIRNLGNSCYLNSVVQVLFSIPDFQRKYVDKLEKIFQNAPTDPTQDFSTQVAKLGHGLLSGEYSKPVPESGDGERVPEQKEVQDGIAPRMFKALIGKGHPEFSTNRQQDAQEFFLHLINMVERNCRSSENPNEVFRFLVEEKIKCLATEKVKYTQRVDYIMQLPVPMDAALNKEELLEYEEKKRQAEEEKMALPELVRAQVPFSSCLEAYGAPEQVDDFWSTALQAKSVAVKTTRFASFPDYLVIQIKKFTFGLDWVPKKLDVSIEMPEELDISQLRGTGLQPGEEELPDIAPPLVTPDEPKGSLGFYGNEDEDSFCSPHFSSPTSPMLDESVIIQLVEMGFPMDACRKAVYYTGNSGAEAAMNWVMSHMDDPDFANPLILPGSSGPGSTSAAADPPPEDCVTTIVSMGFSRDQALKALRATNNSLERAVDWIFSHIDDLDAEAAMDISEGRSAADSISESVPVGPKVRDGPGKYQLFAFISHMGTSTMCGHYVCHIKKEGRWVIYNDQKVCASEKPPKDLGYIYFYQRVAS
Procedure, shortened: as §1

USP54 = USP54 (UniProt Q70EL1)
USP54, sequence (Q70EL1 whole entry): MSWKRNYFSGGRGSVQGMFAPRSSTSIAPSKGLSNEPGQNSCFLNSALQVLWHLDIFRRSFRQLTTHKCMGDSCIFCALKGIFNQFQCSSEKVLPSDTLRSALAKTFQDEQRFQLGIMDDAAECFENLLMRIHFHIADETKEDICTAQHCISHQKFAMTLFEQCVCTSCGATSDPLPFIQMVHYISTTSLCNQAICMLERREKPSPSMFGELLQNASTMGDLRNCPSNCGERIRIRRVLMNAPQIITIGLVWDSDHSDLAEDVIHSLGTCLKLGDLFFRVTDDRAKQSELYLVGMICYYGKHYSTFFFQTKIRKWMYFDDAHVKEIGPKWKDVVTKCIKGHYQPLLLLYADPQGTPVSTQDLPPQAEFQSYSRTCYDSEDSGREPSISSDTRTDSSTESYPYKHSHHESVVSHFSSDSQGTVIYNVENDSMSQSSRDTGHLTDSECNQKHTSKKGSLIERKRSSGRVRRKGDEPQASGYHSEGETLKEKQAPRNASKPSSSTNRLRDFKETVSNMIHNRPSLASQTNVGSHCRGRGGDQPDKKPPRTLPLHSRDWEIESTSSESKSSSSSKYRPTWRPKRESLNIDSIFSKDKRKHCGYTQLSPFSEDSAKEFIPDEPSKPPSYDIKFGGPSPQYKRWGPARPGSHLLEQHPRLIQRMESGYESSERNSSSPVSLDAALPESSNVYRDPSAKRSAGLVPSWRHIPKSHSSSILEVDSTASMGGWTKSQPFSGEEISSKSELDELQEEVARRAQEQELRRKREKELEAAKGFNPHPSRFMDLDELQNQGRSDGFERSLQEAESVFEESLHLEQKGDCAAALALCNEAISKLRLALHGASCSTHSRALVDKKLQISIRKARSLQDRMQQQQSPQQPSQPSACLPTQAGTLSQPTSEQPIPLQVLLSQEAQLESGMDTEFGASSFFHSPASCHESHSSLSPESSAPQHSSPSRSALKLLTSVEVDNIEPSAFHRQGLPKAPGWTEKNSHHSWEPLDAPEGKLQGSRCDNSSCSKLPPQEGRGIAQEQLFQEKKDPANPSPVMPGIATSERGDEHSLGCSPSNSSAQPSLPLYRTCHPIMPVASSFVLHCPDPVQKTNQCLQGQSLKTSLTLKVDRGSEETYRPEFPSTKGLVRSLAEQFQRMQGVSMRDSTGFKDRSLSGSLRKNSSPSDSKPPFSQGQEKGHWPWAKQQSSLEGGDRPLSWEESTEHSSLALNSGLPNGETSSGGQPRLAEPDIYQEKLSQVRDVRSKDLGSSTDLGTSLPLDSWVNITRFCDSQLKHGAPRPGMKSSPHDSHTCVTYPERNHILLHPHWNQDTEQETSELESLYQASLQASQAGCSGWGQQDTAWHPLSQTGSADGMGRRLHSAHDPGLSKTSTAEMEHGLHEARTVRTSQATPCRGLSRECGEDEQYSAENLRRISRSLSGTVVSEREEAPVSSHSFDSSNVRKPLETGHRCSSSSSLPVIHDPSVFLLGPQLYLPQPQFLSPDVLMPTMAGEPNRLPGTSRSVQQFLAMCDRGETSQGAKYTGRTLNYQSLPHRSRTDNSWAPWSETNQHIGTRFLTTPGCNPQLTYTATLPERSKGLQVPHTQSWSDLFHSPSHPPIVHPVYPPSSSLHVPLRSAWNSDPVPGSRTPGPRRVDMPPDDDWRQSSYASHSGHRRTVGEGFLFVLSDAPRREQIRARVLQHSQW
Procedure, shortened: as §1

USP7 = USP7 (UniProt Q93009)
Procedure, shortened: as §1

USP8 = biological target: T5, USP8 (UniProt P40818)
T5 sequence (whole entry): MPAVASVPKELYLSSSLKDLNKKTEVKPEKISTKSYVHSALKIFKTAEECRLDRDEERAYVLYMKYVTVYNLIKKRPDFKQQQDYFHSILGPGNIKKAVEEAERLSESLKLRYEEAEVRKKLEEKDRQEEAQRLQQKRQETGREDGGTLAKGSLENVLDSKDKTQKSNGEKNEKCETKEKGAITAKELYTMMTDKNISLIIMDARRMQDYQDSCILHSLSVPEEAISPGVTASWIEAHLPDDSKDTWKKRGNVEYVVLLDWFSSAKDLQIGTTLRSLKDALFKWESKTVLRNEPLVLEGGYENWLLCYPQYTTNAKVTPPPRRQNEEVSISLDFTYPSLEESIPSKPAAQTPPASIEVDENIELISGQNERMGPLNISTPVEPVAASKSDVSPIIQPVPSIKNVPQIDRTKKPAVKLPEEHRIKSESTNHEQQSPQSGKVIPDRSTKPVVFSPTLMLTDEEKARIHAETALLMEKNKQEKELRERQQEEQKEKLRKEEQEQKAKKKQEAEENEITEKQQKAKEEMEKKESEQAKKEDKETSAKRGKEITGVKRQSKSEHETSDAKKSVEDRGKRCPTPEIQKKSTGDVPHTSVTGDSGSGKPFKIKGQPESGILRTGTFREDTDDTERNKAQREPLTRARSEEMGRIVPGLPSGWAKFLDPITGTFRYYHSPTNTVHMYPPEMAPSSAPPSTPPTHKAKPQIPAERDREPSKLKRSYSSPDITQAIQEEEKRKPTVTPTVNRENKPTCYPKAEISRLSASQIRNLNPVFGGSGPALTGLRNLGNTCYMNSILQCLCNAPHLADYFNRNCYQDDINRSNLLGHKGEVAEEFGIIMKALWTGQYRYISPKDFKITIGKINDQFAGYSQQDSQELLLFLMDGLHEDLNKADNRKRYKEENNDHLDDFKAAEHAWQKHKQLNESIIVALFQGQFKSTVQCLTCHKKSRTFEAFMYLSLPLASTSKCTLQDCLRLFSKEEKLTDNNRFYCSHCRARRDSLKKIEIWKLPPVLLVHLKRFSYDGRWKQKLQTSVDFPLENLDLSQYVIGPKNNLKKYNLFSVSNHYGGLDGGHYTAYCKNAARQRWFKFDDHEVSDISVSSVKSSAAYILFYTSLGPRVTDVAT
Procedure, shortened: as §1

USP9X = USP9X (UniProt Q93008)
USP9X, sequence (Q93008 whole entry): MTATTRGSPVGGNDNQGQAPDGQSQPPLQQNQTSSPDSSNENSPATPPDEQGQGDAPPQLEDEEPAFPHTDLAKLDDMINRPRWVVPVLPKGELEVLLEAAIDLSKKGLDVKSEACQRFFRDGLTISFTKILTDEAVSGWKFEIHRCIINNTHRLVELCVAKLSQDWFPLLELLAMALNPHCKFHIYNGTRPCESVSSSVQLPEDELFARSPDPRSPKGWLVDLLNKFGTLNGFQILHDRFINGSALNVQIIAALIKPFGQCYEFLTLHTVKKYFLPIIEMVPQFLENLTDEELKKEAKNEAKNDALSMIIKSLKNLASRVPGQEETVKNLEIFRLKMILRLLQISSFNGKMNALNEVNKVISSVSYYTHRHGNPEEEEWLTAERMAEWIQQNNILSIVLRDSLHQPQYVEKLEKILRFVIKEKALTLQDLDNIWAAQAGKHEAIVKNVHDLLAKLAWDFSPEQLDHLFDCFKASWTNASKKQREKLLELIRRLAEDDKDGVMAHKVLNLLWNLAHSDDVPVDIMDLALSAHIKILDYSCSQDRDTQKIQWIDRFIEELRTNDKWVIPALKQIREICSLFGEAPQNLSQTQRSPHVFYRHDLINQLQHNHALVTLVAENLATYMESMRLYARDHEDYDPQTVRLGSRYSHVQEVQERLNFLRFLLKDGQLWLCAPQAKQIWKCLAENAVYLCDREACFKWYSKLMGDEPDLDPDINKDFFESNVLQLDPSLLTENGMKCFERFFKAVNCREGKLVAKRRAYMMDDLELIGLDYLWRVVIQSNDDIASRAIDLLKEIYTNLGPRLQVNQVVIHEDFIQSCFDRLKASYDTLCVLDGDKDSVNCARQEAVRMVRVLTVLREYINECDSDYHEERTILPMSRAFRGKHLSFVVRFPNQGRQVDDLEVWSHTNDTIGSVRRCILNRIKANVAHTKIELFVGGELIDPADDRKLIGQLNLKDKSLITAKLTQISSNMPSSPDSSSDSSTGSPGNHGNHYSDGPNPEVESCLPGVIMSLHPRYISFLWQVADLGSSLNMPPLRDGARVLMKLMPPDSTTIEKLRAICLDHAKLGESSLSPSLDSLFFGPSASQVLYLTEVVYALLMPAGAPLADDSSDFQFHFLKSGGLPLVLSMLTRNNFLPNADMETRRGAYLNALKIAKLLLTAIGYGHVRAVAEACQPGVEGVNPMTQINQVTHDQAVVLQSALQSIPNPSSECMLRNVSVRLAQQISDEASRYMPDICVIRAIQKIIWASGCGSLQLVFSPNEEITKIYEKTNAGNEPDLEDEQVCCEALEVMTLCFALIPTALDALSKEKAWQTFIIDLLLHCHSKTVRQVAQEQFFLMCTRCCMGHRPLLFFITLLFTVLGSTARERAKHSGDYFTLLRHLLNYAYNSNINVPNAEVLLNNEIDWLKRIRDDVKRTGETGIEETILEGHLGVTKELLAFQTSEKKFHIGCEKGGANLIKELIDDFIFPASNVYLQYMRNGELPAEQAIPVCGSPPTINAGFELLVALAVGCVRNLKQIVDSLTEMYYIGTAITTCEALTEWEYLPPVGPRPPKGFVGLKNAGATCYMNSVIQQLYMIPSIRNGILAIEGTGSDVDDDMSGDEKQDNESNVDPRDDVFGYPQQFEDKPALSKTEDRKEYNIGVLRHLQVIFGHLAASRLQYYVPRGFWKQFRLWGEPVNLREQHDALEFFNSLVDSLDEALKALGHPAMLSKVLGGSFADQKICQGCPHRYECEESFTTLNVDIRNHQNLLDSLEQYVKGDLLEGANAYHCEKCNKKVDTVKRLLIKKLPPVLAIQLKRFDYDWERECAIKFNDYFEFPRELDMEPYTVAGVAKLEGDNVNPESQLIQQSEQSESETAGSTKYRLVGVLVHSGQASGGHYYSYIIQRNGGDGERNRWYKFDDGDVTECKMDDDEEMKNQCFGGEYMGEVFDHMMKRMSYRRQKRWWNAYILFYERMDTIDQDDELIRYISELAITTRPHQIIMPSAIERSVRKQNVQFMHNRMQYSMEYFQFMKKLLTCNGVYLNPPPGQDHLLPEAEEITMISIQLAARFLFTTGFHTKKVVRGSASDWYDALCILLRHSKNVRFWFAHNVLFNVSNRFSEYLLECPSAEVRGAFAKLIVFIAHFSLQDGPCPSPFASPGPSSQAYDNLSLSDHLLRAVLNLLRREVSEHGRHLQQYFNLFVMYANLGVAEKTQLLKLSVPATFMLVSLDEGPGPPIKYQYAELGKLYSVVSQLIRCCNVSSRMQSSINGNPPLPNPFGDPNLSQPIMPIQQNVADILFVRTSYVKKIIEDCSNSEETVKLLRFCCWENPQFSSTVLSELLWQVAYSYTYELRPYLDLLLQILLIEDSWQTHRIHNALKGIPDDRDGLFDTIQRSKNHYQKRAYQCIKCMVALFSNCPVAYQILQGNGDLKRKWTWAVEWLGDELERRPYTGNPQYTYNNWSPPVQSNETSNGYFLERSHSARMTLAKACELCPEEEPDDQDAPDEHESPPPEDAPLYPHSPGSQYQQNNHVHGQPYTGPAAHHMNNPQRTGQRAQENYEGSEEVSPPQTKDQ
Procedure, shortened: as §1

UniProt O00487 = biological target: UniProt O00487
UniProt O00487, sequence (O00487 whole entry): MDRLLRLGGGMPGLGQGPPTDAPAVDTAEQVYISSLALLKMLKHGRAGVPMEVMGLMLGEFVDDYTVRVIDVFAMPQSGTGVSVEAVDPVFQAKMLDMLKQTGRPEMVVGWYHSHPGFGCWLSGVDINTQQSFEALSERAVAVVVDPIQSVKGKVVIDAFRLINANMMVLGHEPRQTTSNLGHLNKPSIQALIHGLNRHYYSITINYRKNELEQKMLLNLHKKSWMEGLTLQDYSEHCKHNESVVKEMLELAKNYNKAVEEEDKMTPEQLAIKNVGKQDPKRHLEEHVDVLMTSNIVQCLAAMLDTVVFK
Procedure, shortened: as §1

Measured: log2 ratio of Biotin-Ahx-Ub-VS probe labelling

Cl.Cn1c(CNC(=O)CCl)nc2cccnc21
inactive: USP42 -0.141 | USP46 -0.0593 | USP47 -0.0713 | USP48 -0.0748 | USP5 -0.0112 | USP54 0.0986 | USP7 -0.133 | USP8 -0.0336 | USP9X -0.29 | UniProt O00487 -0.167
